The source of these data is PubChem BioAssay (EPA / NIEHS).

Assay [1] has as its target Myc proto-oncogene protein (Homo sapiens) (UniProt P01106). Kind of assay: ATG_Myc_CIS: Attagene CIS-FACTORIAL HepG2 Assay for human Myelocytomatosis (Myc) Proto-Oncogene Transcription Factor (AID 2282990). As to conditions: HepG2, Attagene cis-reporter transcription factor activity; actives raise or lower the signal. The gist of the method:
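DMSO-normalised, bidirectionally fitted reporter mRNA signal. HepG2 cells transfected with cis reporter constructs, treated 24 h; transcripts detected by RT-PCR, 6-FAM primer extension and CE.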

Assay [2] can be described thus: ATG_NF_kB_CIS: Attagene CIS-FACTORIAL HepG2 Assay for human Nuclear Factor Kappa B (NF-kB) (AID 2282991). As to conditions: HepG2 Attagene cis-factorial NF-kB reporter mRNA; actives raise or lower the signal. In outline:
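HepG2 cells transiently transfected with multiplexed cis-element reporter units measuring endogenous transcription factor activity; reporter mRNA read 24 h after dosing by RT-PCR, fluorescent labelling, HpaI digestion and capillary electrophoresis. Bidirectional fit against DMSO baseline.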

A short description of assay [3]: ATG_NRF2_ARE_CIS: Attagene CIS-FACTORIAL HepG2 Assay for human Nuclear Factor Erythroid 2 Related Factor 2 (NFR2) response to Antioxidant Response Elements (ARE) (AID 2282992). As to conditions: HepG2 Attagene ARE/NRF2 reporter, transcription factor activity; actives raise or lower the signal. In outline:
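Using transiently transfected HepG2 cells exposed for 24 h, reporter mRNA levels were determined by RT-PCR with fluorescent primer extension and capillary electrophoresis, analysed for gain or loss of signal against DMSO.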

Assay [4] can be described thus: ATG_Oct_MLP_CIS: Attagene CIS-FACTORIAL HepG2 Assay for human Octamer-Binding Transcription Factor (Oct) (AID 2282993). The following applies: HepG2 Attagene cis-factorial Oct reporter, mRNA; actives raise or lower the signal. In outline: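 Transient MRTU transfection of HepG2 → 24 h compound treatment → RNA isolation, reverse transcription, PCR → 6-FAM primer extension, HpaI digest → capillary electrophoresis. Activity fitted both directions against DMSO.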

Assay [5] addresses Cellular tumor antigen p53 (Homo sapiens) (UniProt P04637). Kind of assay: ATG_p53_CIS: Attagene CIS-FACTORIAL HepG2 Assay for human p53 Transcription Factor (AID 2282994). As to conditions: HepG2 p53 cis-element reporter, Attagene mRNA; actives raise or lower the signal. The gist of the method:
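In HepG2 cells, reporter transcription units under cis-regulatory promoters were transiently introduced. Following 24 h treatment, RNA was processed to labelled, digested cDNA fragments read by capillary electrophoresis; fitting was bidirectional versus DMSO.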

Assay [6] can be described thus: BSK_3C_TissueFactor: BioMAP Diversity Plus: 3C Assay for Tissue Factor Biomarker Activity (AID 2282997). As to conditions: BioMAP 3C HUVEC, tissue factor biomarker readout; actives raise or lower the signal. The gist of the method: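 Readout: Tissue Factor ELISA. Cells: human primary umbilical vein endothelium. Time: 24 h after dosing. Analysis: bidirectional fit, DMSO baseline.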

Assay [7] in a line: BSK_3C_VCAM1: BioMAP Diversity Plus: 3C Assay for Vascular cell adhesion molecule 1 (VCAM1) Biomarker Activity (AID 2282999). As to conditions: BioMAP 3C HUVEC, VCAM1 ELISA, cytokine-stimulated; actives raise or lower the signal. In outline: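 Vascular primary endothelium (human umbilical vein) was exposed to chemicals and assayed 24 h later. VCAM-1 levels came from ELISA, with DMSO serving as baseline for bidirectional fitting.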

Assay [8] in a line: BSK_4H_Eotaxin3: BioMAP Diversity Plus: 4H Assay for Eotaxin 3 Biomarker Activity (AID 2283000).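 As to outcome: CCL26 protein level quantified by ELISA in parallel with SRB cytotoxicity check.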 The following applies: primary human endothelial cells (HUVEC); actives raise or lower the signal. The gist of the method:
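HUVEC, 24 h post-dose, ELISA for Eotaxin-3/CCL26. Gain or loss of signal fitted bidirectionally vs DMSO baseline.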

For assay [9], the target named is human Peroxisome Proliferator-activated Receptor alpha (PPARa), PPARA (gene 5465) (UniProt Q07869). In words: ATG_PPARa_TRANS: Attagene TRANS-FACTORIAL HepG2 Assay for human Peroxisome Proliferator-activated Receptor alpha (PPARa) (AID 2283001; active = hit-call score of the fitted dose curve at least 0.9, where 1 is the maximum). In outline:
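Cells (HepG2) are transfected with multiple reporter transcription units, exposed to chemical for 24 h, then total RNA is reverse-transcribed and amplified. Labelled products are quantified by capillary electrophoresis; induction is referenced to DMSO.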

Assay [10] concerns the target human Peroxisome Proliferator-activated Receptor delta (PPARd), PPARD (gene 5467) (UniProt Q03181). Kind of assay: ATG_PPARd_TRANS: Attagene TRANS-FACTORIAL HepG2 Assay for human Peroxisome Proliferator-activated Receptor delta (PPARd) (AID 2283002; active = hit-call score of the fitted dose curve at least 0.9, where 1 is the maximum). In outline:
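Measured quantity: GAL4-UAS reporter transcript induction in HepG2 after 24 h chemical dosing, with NR-Gal4 chimeras supplied by transient transfection. Detection by RT-PCR and capillary electrophoresis; upward fit against DMSO.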

Read-out in assay [11]: Intercellular Adhesion Molecule 1 (ICAM1), ICAM1 (gene 3383)
Kind of assay: BSK_3C_ICAM1: BioMAP Diversity Plus: 3C Assay for Intercellular Adhesion Molecule 1 (ICAM1) Biomarker Activity (AID 2283003). The following applies: primary human endothelial cells (HUVEC); actives raise or lower the signal. In outline:
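ELISA readout of ICAM1 in human umbilical vein endothelial cells in the 3C system, taken 24 h post-dose. Gain or loss of signal versus DMSO was fitted in both directions, with SRB total-protein staining run in parallel.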

Assay [12] concerns the target Retinoic acid receptor alpha (Homo sapiens) (UniProt P10276). In words: ATG_RARa_TRANS: Attagene TRANS-FACTORIAL HepG2 Assay for human Retinoic Acid Receptor alpha (RARa) (AID 2283005; active = hit-call score of the fitted dose curve at least 0.9, where 1 is the maximum). In outline: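 HepG2 cells transiently transfected with multiple reporter units expressing chimeric RARα-GAL4 fusion, with GAL4-UAS-driven reporters. After 24 h compound exposure, reporter mRNA induction quantified by RT-PCR and capillary electrophoresis with fluorescent labeling; gain-of-signal fitted relative to DMSO control.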

A short description of assay [13]: BSK_3C_Proliferation: Cell Proliferation Assessment in the BioMAP Diversity Plus: 3C Assay (AID 2283006).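 As to AC50: potency may reflect either rise or fall in cell number versus DMSO.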 The following applies: primary human endothelial cells (HUVEC). The gist of the method:
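Proliferation as total protein: sulforhodamine B (0.1%) stain of TCA-fixed subconfluent human umbilical vein endothelial cells, absorbance 560 nm, 48 h after dosing. Activity fitted in both directions against DMSO baseline.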

For assay [14], the target named is Peroxisome proliferator-activated receptor gamma (Homo sapiens) (UniProt P37231). Kind of assay: ATG_PPARg_TRANS: Attagene TRANS-FACTORIAL HepG2 Assay for human Peroxisome Proliferator-activated Receptor-gamma (PPARg) (AID 2283007; active = hit-call score of the fitted dose curve at least 0.9, where 1 is the maximum). The gist of the method: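 HepG2 cells transiently transfected with multiplexed GAL4-UAS reporter units and exogenous chimeric NR-Gal4 proteins; reporter mRNA quantified after 24 h compound exposure by RT-PCR, fluorescent labelling, HpaI digestion and capillary electrophoresis; gain-of-signal fitted versus DMSO baseline.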

Assay [15] addresses Nuclear receptor subfamily 1 group I member 2 (Homo sapiens) (UniProt O75469). In words: ATG_PXR_TRANS: Attagene TRANS-FACTORIAL HepG2 Assay for human Pregnane X Receptor (PXR) (AID 2283008; active = hit-call score of the fitted dose curve at least 0.9, where 1 is the maximum). In outline:
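Multiplexed TRANS reporter panel in HepG2; this component tracks PXR-Gal4-driven reporter mRNA after 24 h dosing, measured by RT-PCR with capillary electrophoresis fluorescence, fitted against DMSO.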

Assay [16] has as its target human RAR-related Orphan Receptor beta (RORb), RORB (gene 6096) (UniProt Q92753). In words: ATG_RORb_TRANS: Attagene TRANS-FACTORIAL HepG2 Assay for human RAR-related Orphan Receptor beta (RORb) (AID 2283010; active = hit-call score of the fitted dose curve at least 0.9, where 1 is the maximum). The gist of the method: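 Read-out is reporter mRNA induction, quantified by RT-PCR with fluorescent capillary electrophoresis, 24 h post-dose in transiently transfected HepG2 expressing exogenous NR-Gal4 chimera. Activity fitted upward versus DMSO.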

Assay [17] addresses human RAR-related Orphan Receptor gamma (RORg), RORC (gene 6097) (UniProt P51449). In words: ATG_RORg_TRANS: Attagene TRANS-FACTORIAL HepG2 Assay for human RAR-related Orphan Receptor gamma (RORg) (AID 2283011; active = hit-call score of the fitted dose curve at least 0.9, where 1 is the maximum). The gist of the method: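 Readout: reporter transcript induction (RT-PCR, fluorescent primer extension, capillary electrophoresis) after 24 h compound exposure of transiently transfected HepG2 cells carrying a RORg-Gal4 chimera and GAL4-UAS reporters; DMSO served as baseline, with increasing signal fitted.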

Assay [18] addresses Retinoic acid receptor RXR-alpha (Homo sapiens) (UniProt P19793). Kind of assay: ATG_RXRa_TRANS: Attagene TRANS-FACTORIAL HepG2 Assay for human Retinoid X Receptor alpha (RXRa) (AID 2283012; active = hit-call score of the fitted dose curve at least 0.9, where 1 is the maximum). The gist of the method:
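TRANS format reporting activity of exogenous RXRa-Gal4 chimera in transiently transfected HepG2, 24 h exposure. Reporter transcripts quantified by RT-PCR with capillary electrophoresis, with gain of signal scored relative to DMSO.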

Assay [19] can be described thus: BSK_3C_uPAR: BioMAP Diversity Plus: 3C Assay for Urokinase-type plasminogen activator receptor (uPAR) Biomarker Activity (AID 2282998). As to conditions: BioMAP 3C HUVEC, uPAR biomarker ELISA; actives raise or lower the signal. The gist of the method:
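ELISA readout of uPAR on human vascular endothelium (umbilical vein primary cells), taken 24 h after chemical dosing. Increases and decreases are both fitted relative to DMSO vehicle.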

Assay [20] addresses human Retinoic Acid Receptor beta (RARb), RARB (gene 5915) (UniProt P10826). In words: ATG_RARb_TRANS: Attagene TRANS-FACTORIAL HepG2 Assay for human Retinoic Acid Receptor beta (AID 2283004; active = hit-call score of the fitted dose curve at least 0.9, where 1 is the maximum). The gist of the method:
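HepG2 cells transiently transfected with multiplexed GAL4-UAS reporter units expressing chimeric NR–Gal4 fusions; 24 h compound exposure. Reporter mRNA quantified by RT-PCR, 6-FAM labelling, HpaI digestion and capillary electrophoresis; gain-of-signal fitted against DMSO baseline.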

Records with an inconclusive call do not appear. Where a structure was tested more than once in an assay, its records may differ in their call. Activity calls are given as the source filed them. The calls were made as follows, unless noted: active = hit-call score of the fitted dose curve at least 0.9, where 1 is the maximum; inactive = score below 0.9.

Chain of human Peroxisome Proliferator-activated Receptor delta (PPARd), PPARD (gene 5467) (Q03181 whole entry, looked up, the tested form may be a part): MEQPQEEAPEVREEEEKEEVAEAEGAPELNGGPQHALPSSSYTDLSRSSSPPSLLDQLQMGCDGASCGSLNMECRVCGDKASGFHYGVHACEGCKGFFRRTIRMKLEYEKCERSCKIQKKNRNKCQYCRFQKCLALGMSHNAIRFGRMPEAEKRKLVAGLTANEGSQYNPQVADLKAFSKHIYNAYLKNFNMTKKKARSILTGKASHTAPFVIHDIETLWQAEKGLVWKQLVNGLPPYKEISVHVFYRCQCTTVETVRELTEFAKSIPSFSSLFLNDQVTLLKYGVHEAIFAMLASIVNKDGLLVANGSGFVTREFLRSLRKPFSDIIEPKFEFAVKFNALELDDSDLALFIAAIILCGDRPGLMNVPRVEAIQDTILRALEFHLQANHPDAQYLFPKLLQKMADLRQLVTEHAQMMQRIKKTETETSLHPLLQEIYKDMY
Chain of human Peroxisome Proliferator-activated Receptor alpha (PPARa), PPARA (gene 5465) (Q07869 whole entry, looked up): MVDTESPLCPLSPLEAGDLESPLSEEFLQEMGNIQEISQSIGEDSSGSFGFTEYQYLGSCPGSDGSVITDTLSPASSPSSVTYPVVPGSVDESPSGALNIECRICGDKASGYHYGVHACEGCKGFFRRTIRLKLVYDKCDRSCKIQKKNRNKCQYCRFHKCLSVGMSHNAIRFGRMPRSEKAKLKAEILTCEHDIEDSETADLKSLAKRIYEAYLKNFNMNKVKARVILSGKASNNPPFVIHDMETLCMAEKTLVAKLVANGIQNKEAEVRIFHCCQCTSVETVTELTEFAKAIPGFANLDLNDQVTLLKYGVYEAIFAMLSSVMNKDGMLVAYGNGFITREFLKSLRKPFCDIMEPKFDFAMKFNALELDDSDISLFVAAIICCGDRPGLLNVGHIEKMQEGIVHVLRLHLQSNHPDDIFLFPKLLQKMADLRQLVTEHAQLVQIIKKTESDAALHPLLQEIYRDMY
Chain of Peroxisome proliferator-activated receptor gamma (Homo sapiens) (P37231 whole entry, looked up, the tested form may be a part): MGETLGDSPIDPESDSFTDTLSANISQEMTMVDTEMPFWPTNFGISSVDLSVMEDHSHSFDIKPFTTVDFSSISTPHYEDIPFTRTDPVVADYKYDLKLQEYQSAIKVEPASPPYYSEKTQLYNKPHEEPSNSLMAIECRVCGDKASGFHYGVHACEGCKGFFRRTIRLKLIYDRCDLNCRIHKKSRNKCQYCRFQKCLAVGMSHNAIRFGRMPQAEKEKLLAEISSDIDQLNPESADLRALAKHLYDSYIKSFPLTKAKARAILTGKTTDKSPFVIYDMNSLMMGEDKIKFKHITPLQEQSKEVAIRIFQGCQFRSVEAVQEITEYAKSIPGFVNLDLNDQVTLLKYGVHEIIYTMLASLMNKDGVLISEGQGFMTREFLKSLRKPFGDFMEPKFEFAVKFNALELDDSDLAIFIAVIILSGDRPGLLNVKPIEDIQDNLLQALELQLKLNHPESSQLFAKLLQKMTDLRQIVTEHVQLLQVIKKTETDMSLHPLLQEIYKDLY
Chain of Retinoic acid receptor alpha (Homo sapiens) (P10276 whole entry, looked up, the tested form may be a part): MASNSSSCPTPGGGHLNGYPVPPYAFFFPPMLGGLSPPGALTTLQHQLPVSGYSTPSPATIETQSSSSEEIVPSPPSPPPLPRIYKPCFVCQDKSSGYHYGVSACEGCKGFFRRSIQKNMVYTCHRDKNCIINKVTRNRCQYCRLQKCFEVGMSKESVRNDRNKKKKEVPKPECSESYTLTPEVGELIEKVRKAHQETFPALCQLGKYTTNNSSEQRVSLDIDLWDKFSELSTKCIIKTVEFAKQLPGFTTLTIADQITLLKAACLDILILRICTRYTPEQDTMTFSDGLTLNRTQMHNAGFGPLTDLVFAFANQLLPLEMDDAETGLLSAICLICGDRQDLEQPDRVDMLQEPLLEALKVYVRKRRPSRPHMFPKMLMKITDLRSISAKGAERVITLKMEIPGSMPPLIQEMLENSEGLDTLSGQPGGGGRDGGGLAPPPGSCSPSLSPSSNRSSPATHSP
Chain of Myc proto-oncogene protein (Homo sapiens) (P01106 whole entry, looked up): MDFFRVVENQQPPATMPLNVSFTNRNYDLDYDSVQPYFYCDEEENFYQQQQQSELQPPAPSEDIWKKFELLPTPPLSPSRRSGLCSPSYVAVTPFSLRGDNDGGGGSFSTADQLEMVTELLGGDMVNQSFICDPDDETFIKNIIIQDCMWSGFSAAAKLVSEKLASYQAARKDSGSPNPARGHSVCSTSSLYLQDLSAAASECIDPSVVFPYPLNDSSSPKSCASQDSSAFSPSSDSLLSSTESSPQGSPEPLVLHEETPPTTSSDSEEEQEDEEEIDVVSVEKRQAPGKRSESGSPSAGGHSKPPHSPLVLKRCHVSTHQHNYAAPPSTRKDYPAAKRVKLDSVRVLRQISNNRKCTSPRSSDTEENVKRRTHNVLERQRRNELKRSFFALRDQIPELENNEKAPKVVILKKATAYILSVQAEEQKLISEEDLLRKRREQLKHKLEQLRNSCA
Chain of Cellular tumor antigen p53 (Homo sapiens) (P04637 whole entry, looked up, the tested form may be a part): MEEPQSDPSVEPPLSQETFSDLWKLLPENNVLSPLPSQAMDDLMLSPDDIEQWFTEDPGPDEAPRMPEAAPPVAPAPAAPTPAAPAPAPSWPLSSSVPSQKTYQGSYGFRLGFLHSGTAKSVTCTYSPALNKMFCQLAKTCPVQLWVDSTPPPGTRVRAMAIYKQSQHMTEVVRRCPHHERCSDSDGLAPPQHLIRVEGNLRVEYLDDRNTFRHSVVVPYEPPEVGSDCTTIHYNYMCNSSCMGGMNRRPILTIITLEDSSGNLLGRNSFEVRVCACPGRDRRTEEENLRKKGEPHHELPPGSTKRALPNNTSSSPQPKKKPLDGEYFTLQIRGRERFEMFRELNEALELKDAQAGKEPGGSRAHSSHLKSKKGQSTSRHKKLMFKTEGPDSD
Chain of human RAR-related Orphan Receptor beta (RORb), RORB (gene 6096) (Q92753 whole entry, looked up, the tested form may be a part): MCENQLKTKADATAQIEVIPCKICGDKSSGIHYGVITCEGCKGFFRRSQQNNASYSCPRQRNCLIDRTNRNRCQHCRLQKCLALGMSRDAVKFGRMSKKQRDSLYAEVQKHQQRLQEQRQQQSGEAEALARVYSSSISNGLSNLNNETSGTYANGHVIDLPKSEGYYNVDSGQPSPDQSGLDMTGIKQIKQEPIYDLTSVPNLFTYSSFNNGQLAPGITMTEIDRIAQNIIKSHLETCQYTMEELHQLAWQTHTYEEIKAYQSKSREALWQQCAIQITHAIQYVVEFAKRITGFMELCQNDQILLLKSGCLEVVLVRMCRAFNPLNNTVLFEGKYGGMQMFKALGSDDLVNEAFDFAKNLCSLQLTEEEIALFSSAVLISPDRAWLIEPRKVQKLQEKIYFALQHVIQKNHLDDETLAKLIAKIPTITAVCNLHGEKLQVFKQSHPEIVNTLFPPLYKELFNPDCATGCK
Chain of Retinoic acid receptor RXR-alpha (Homo sapiens) (P19793 whole entry, looked up, the tested form may be a part): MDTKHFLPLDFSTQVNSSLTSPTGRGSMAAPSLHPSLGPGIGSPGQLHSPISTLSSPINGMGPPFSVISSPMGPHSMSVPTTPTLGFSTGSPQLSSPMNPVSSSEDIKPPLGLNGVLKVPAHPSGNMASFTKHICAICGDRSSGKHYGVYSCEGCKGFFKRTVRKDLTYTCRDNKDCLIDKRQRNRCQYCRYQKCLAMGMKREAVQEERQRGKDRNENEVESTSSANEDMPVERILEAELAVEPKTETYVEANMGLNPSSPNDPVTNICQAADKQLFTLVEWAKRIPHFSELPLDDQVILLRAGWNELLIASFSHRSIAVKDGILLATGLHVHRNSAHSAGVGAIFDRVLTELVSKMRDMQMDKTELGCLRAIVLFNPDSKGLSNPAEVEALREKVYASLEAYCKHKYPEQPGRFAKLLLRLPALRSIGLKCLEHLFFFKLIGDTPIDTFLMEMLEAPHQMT
Chain of Nuclear receptor subfamily 1 group I member 2 (Homo sapiens) (O75469 whole entry, looked up, the tested form may be a part): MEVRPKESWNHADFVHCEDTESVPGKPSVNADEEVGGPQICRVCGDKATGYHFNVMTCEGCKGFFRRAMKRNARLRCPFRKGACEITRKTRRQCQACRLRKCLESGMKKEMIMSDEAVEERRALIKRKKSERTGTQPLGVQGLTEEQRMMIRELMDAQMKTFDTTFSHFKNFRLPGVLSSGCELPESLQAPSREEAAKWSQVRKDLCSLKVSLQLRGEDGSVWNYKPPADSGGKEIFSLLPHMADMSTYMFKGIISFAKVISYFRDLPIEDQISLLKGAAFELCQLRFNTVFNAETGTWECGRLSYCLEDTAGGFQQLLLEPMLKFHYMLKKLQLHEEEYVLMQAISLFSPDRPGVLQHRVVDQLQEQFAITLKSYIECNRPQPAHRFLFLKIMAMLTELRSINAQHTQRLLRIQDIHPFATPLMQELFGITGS
Chain of human RAR-related Orphan Receptor gamma (RORg), RORC (gene 6097) (P51449 whole entry, looked up, the tested form may be a part): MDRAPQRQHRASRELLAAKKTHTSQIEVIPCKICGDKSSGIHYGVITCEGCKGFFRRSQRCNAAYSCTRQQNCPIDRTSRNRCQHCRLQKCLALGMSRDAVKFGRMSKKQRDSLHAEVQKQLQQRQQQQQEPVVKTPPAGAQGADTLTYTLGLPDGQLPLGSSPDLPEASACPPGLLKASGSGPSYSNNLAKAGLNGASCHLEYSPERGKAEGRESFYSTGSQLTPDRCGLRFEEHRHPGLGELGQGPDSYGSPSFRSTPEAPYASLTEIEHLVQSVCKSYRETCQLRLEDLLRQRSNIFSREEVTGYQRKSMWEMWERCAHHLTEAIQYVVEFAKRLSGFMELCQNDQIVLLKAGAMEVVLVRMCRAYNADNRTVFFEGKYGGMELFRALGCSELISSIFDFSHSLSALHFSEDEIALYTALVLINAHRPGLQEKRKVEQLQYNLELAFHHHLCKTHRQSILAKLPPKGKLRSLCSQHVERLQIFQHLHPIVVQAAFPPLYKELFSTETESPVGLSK

Regarding `OCc1c[nH]c2ccccc12`, the result in [1], in [2], in assay [4], in assay [5], in assay [7] and in [9] was inactive. For the same compound, the compound was classed as inactive in assay [10], in assay [11], in [12], in assay [16], in [17] and in assay [18]. The AC50 in [2] was 25.5 µM (active); in assay [3], 26.6 µM (active) [middle of 5 runs]; in [5] it was 26.8 µM (active); in [6], 0.133 µM (active); in [8], 6.67 µM (active); in assay [13] it was 9.76 µM (active). Besides, the half-maximal activity concentration (AC50) in [14] was 7.94 µM (active) [middle of 5 runs]; in assay [15], 1.89 µM (active) [middle of 5 runs].

For the compound `CCN(CC)C(=S)SSC(=S)N(CC)CC`, the AC50 in assay [1] is 83.7 µM (active); in assay [2], 27.6 µM (active); in assay [3] it was 184 µM (active); in assay [4], 144 µM (active); in assay [5] it was 137 µM (active); in assay [6], 20 µM (active). The AC50 is 20.6 µM (active) in assay [19]; 28.9 µM (active) in assay [7]; 32.3 µM (active) in assay [8]; 34.9 µM (active) in assay [11]; 49.6 µM (active) in assay [15]. For the same compound, the result in assay [9], in assay [10], in [14], in [16], in assay [17] and in assay [18] was inactive.

For the compound `OCc1ccccc1`, the outcome in [1], in [2], in [3], in assay [4], in assay [6] and in assay [19] was inactive. Further, the outcome in assay [7], in assay [8], in assay [9], in assay [11], in [20] and in [12] was inactive. The result in [13], in [14], in assay [17] and in [18] was inactive. Also, the AC50 in assay [18] was 5.67 µM (active).
